Source: PubChem BioAssay (EPA / NIEHS)
“And” between values parts separate entries of the source, which are not always exact repeats. Equal values may be shown once. Some structures have more than one record in an assay (separate samples or runs), and their calls can disagree. The source made the active and inactive calls. Rule for the calls: active = hit-call score of the fitted dose curve at least 0.9, where 1 is the maximum; inactive = score below 0.9.

Assay: ATG_AP_1_CIS: Attagene CIS-FACTORIAL HepG2 Assay for human Activator Protein 1 (AP-1) (AID 2282931)
Conditions: HepG2 Attagene cis-factorial AP-1 reporter mRNA; actives raise or lower the signal
Procedure: ATG_CIS is a cell-based, multiplexed-readout assay that uses HepG2, a human liver cell line, with measurements taken at 24 hours after chemical dosing in a 24-well plate.ATG_AP_1_CIS is one of 52 assay component(s) measured or calculated from the ATG_CIS assay. It is designed to make measurements of mRNA induction, a form of inducible reporter, as detected with fluorescence intensity signals by Reverse transcription polymerase chain reaction (RT-PCR) and Capillary electrophoresis technology.Data from the assay component ATG_AP_1_CIS was analyzed into 1 assay endpoint. This assay endpoint, ATG_AP_1_CIS, was analyzed with bidirectional fitting relative to DMSO as the negative control and baseline of activity. Using a type of inducible reporter, measures of mRNA for gain or loss-of-signal activity can be used to understand the reporter gene at the transcription factor-level as they relate to the gene FOS and JUN. Furthermore, this assay endpoint can be referred to as a primary readout, because this assay has produced multiple assay endpoints where this one serves a reporter gene function. To generalize the intended target to other relatable targets, this assay endpoint is annotated to the dna binding intended target family, where the subfamily is basic leucine zipper.
Human liver HepG2 cells are transiently transfected with multiple reporter transcription units (MRTUs) in 6-well plates using FuGene 6 reagent (Roche; 3 ml FuGene/1 mg DNA). The MRTU constructs are regulated by a cis-regulating element (promoter). […] A major difference between the CIS and TRANS system is that in CIS activities of endogenous TFs are measured, whereas the TRANS assay evaluates changes in activities of exogenous, chimeric NR-Gal4 proteins. […] At the end of 24 hour incubation, total RNA was isolated using TriZol reagent (Invitrogen). The isolated RNA is then reverse-transcribed using oligo(dT) primer and Mo-MLV reverse transcriptase (Invitrogen) with DNAse I (Ambion) treatment for 30 min. The one-tenth of the produced cDNA was amplified by PCR using Taq DNA polymerase (Invitrogen) and two reporter sequence-specific primers. The PCR products were fluorescently labeled by primer extension with 6-arboxyfluorescein (6-FAM) 5'-labeled reporter sequence-specific primer (2 min at 95 C, 20 s at 68 C and 10 min at 72 C) and these products were digested with 5U of HpaI (New England Biolabs) for 2h at 37 C. The fragments were purified using Qiaquick PCR columns (Qiagen), analyzed on an ABI 3130xL genetic analyzer (Applied Biosystems) with peak positions identified by using a set of X-rhodamine (ROX)-labeled MapMarker1000 molecular weight standards (BioVentures). The raw capillary electrophoresis data was processed using Attagraph software (Attagene).
With `Nc1cc(Cl)c(-c2cc(Cl)c(N)cc2Cl)cc1Cl` the AC50 was 3.81 µM (active).
For `COc1cc([N+](=O)[O-])ccc1N`, the outcome was “inactive”.
With `C=C(c1ccc(C(=O)O)cc1)c1cc2c(cc1C)C(C)(C)CCC2(C)C` the outcome was “inactive” and the AC50 was 11.4 µM (active).
With `O=C1C=CC(=O)N1c1cccc(N2C(=O)C=CC2=O)c1` the outcome was “inactive”.
With `NC(C(F)(F)F)C(F)(F)F` the outcome was “inactive”.
For `CCCCCCOC(=O)c1ccc(O)cc1`, the AC50 was 50.4 µM (active).
With `CCCCc1oc2ccccc2c1C(=O)c1cc(I)c(OCCN(CC)CC)c(I)c1` the AC50 was 20.2 µM (active).
In the case of `C[N+](C)(CCCNS(=O)(=O)CCC(F)(F)C(F)(F)C(F)(F)C(F)(F)C(F)(F)C(F)(F)F)CC(=O)[O-]`, the AC50 is reported as 0.00657 µM (active).
In the case of `O=CC(F)(F)C(F)(F)C(F)(F)F`, the outcome is reported as “inactive”.
In the case of `Cc1cc(Cc2cc(C)cc(C(C)(C)C)c2O)c(O)c(C(C)(C)C)c1`, the AC50 is reported as 24.9 µM (active).
In the case of `CN(Cc1cnc2nc(N)nc(N)c2n1)c1ccc(C(=O)N[C@@H](CCC(=O)O)C(=O)O)cc1`, the outcome is reported as “inactive”.
For `CCOC(C)=O`, the outcome was “inactive”.
For `CC(C)(C)C1CCCCC1O` (stereo not given), the outcome was “inactive”.
With `CC(=O)Nc1ccc(S(N)(=O)=O)cc1` the outcome was “inactive”.
In the case of `Cc1[nH]nc2c1N=C(c1ccccc1Cl)c1cc([N+](=O)[O-])ccc1N2`, the AC50 is reported as 0.125 µM (active).
In the case of `CCc1ccccc1O`, the outcome is reported as “inactive”.
For `COC(O)c1ccccc1` (stereo not given), the outcome was “inactive”.
In the case of `O=C(F)C(F)(F)C(F)(F)C(F)(F)C(=O)F`, the outcome is reported as “inactive”.
With `NS(=O)(=O)O` the outcome was “inactive”.
With `O=C1Cc2ccccc2N1c1c(Cl)cccc1Cl` the outcome was “inactive”.
With `CC=O` the outcome was “inactive”.
In the case of `C[C@]12CC[C@@H]3c4ccc(O)cc4CC[C@H]3[C@@H]1C[C@@H](O)[C@@H]2O`, the outcome is reported as “inactive”.
In the case of `Nc1ccc(O)c(C(=O)O)c1`, the outcome is reported as “inactive”.
For `Brc1cc(Br)c(Oc2c(Br)cc(Br)c(Br)c2Br)cc1Br`, the outcome was “inactive”.
With `CCOC(OCC)C(=O)c1ccccc1` the outcome was “inactive”.
In the case of `O=C(c1ccccc1)c1ccccc1`, the outcome is reported as “inactive”.
In the case of `O=C(CC(=O)C(F)(F)C(F)(F)C(F)(F)F)c1cccs1`, the AC50 is reported as 35.2 µM (active) and 42 µM (active).
For `CCCCCCCCCCCCCCCCCC[N+](C)(C)Cc1ccccc1`, the outcome was “inactive”.
In the case of `Cc1cncc(C)c1`, the outcome is reported as “inactive”.
For `Clc1ccc2c(Cl)ccnc2c1`, the outcome was “inactive”.
In the case of `CCCCCCCCCC=CCC1CC(=O)OC1=O` (stereo not given), the outcome is reported as “inactive”.
In the case of `C[C@]12CC[C@@H]3c4ccc(O)cc4CC[C@H]3[C@@H]1CC[C@@H]2OC(=O)CCC1CCCC1`, the outcome is reported as “inactive”.
In the case of `CC[N+](CC)(CC)Cc1ccccc1`, the outcome is reported as “inactive”.
With `CCCCCCCCCCCC(=O)NCCCN(C)C` the outcome was “inactive”.
For `CCN(CCC#N)c1ccccc1`, the outcome was “inactive”.
With `CCCCCCCCCCCC(=O)O` the AC50 was 117 µM (active) and 60 µM (active).
For `CCCCCCCCCCCCCCC`, the outcome was “inactive”.
With `CN(C)CCOC(c1ccccc1)c1ccccc1` the outcome was “inactive”.
For `O=C(C=C(O)C(F)(F)F)C(F)(F)F`, the outcome was “inactive”.
